According to PubChem BioAssay (Tox21):
Values without a mark were called inactive. Inconclusive results are not listed. Where a call stands in place of a potency, no number is given. Activity calls are given as the source filed them. Unless noted, calls follow the shape of the dose curve; as a rule, active = well fitted curve in the direction sought with a large enough effect in the repeat runs; inconclusive = weak or mixed curves; inactive = no such curve, though single readings can be large; an effect the other way counts as inactive or inconclusive.

Tests used:
[1] = qHTS assay to identify small molecule antagonists of the estrogen related receptor (ERR) signaling pathway - cell viability counter screen (AID 1224818); also: series mostly up to about 46 µM
Summary of the method: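 ERR cells, 2,000 per well, compound added after 6 h and incubated 17.5 h at 37 C. Viability read by CellTiter-Fluor fluorescence after a further 30 min at 37 C.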

[2] = qHTS assay to identify small molecule agonists of the estrogen related receptor (ERR) signaling pathway (AID 1224820)
Summary of the method: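 Quantitative HTS of the LOPAC library used NTP ERR reporter cells treated 18 h at 37 C. Signal is luminescence after One-Glo addition and a 30 min room-temperature incubation.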

[3] = tested on: estrogen-related receptor alpha (ERRalpha) with PGC-1alpha coactivator, human; experiment: qHTS assay to identify small molecule antagonists of the estrogen related receptor signaling pathway with the pleiotropic PPARgamma coactivator (PGC) (AID 1224821; calls by dose curve;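 also: series mostly up to about 46 µM; lower luminescence signal means antagonism of PGC/ERR signalling; nearly all actives have a fitted effect of over 50% in size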)
Summary of the method: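 Quantitative HTS for antagonism: PGC/ERR cells received compounds after 6 h attachment and were incubated 18 h at 37 C, with luminescence (One-Glo) as the endpoint.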

[4] = qHTS assay to identify small molecule agonists of the estrogen related receptor signaling pathway with the pleiotropic PPARgamma coactivator (PGC) (AID 1224823); also: potency is read from the fitted curve at half-maximal effect
Summary of the method: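 Cell-based luciferase assay in the NTP-supplied PGC/ERR line, 2,000 cells/well; 18 h compound exposure at 37 C, luminescence after One-Glo.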

[5] = qHTS assay to identify small molecule antagonists of the estrogen related receptor signaling pathway with the pleiotropic PPARgamma coactivator (PGC) cell viability counter screen (AID 1224822; also: series mostly up to about 46 µM)
Summary of the method: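 PGC/ERR cells rested 6 h, then compound-treated 17.5 h at 37 C. CellTiter-Fluor added for 30 min at 37 C, viability measured by fluorescence intensity.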

[6] = qHTS assay to identify small molecule antagonists of the estrogen related receptor (ERR) signaling pathway (AID 1224819; also: nearly all actives have a fitted effect of over 50% in size; also: potency is read from the fitted curve at half-maximal effect)
Summary of the method: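 ERR reporter cell line (NTP) plated at 2,000 cells/well, settled 6 h at 37C/5% CO2, then exposed to LOPAC compounds for 18 h at 37C. One-Glo luciferase luminescence read after 30 min at room temperature.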

[7] = qHTS assay to identify small molecule agonists of H2AX (AID 1224845; active = well fitted activation curve with a large enough effect in the signal ratio in the repeat runs, not every such curve was filed as active; the % refers to the signal ratio)
Summary of the method: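 Wild-type CHO-K1 cells, plated overnight, exposed 3hr at 37C to 15 concentrations (0.76% DMSO final). Lysed, then HTRF anti-pH2AX (S139) cryptate and anti-H2AX-d2 antibodies, 24 hr room temperature; 665/620 nm emission read.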

Aromatase (Homo sapiens) = Aromatase (Homo sapiens) (UniProt P11511); experiment: qHTS assay to identify aromatase inhibitors (AID 743083); also: series mostly up to about 70 µM; nearly all actives have a fitted effect of over 55% in size
[8] = molecular target: Acetylcholinesterase (Homo sapiens) (UniProt P22303); experiment: Acetylcholinesterase (AChE) small molecule antagonists: colormetric cell-based qHTS assay (AID 1347395; calls by dose curve; also: nearly all actives have a fitted effect of over 30% in size)
Summary of the method: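 Neuroblastoma line SH-SY5Y supplied the enzyme; cells were preincubated with compound for 30 min at 37 C and 5% CO2. Acetylthiocholine with DTNB was then added for 90 min at 37 C, and thiocholine was measured by colour.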

[9] = molecular target: Acetylcholinesterase (Homo sapiens) (UniProt P22303); experiment: Acetylcholinesterase (AChE) small molecule antagonists: enzyme-based qHTS assay (AID 1347397; calls by dose curve; also: nearly all actives have a fitted effect of over 55% in size); details: Potency: AChE enzyme activity inhibition; outcome: AChE enzyme activity inhibition
Summary of the method: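 Enzyme inhibition was scored from DTNB-detected thiocholine formed by recombinant human AChE acting on acetylthiocholine. The 30 min compound preincubation and 10 min substrate reaction were both run at room temperature, with DMSO as vehicle control.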

[10] = molecular target: Acetylcholinesterase (Homo sapiens) (UniProt P22303); experiment: Acetylcholinesterase (AChE) small molecule antagonists: fluorescence cell-based qHTS assay (AID 1347398; calls by dose curve; also: nearly all actives have a fitted effect of over 50% in size); details: Potency: AChE activity; outcome: AChE activity
Summary of the method: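 Endogenous acetylcholinesterase of SH-SY5Y neuroblastoma cells is measured in situ. After overnight attachment and 30 min compound exposure, cells receive acetylthiocholine and Thiolite Green; fluorescence is read after 40 min at room temperature.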

[11] = molecular target: Acetylcholinesterase (Homo sapiens) (UniProt P22303); experiment: Acetylcholinesterase (AChE) small molecule antagonists: enzyme-based qHTS assay with human liver microsomes (AID 1347399; calls by dose curve; also: nearly all actives have a fitted effect of over 60% in size); details: Potency: qHTS inhibition; outcome: qHTS inhibition
Summary of the method: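 Recombinant human AChE (50 mU/mL in the enzyme mix) and human liver microsomes (0.25 mg/mL final) were preincubated with compound and NADPH (0.25 mg/mL final) for 30 min at 37 C. Acetylthiocholine/DTNB was then added; thiocholine was read colorimetrically after 10 min at room temperature.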

[12] = qHTS assay to identify small molecule antagonists of the estrogen related receptor (ERR) signaling pathway from Tox21 library - cell viability counter screen (AID 1224834); also: nearly all actives have a fitted effect of over 30% in size
Summary of the method: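 ERR reporter cells, 2,000 per well, rested 6 h, then exposed to compound in DMSO for 17.5 hours at 37 C. Viability read as fluorescence after 30 min with CellTiter-Fluor.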

[13] = qHTS assay to identify small molecule antagonists of the estrogen related receptor signaling pathway with the pleiotropic PPARgamma coactivator (PGC) from Tox21 10K library - cell viability counter screen (AID 1224840; active = well fitted cell-killing curve with a large enough effect in the repeat runs, not every such curve was filed as active; also: nearly all actives have a fitted effect of over 40% in size)
Summary of the method: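 PGC/ERR cells (2,000/well) plated 6 h, then compound-treated for 17.5 h at 37 C. Viability measured by CellTiter-Fluor fluorescence after 30 min at 37 C, multiplexed with the pathway assay.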

Acetylcholinesterase (Homo sapiens), sequence (P22303 whole entry, looked up): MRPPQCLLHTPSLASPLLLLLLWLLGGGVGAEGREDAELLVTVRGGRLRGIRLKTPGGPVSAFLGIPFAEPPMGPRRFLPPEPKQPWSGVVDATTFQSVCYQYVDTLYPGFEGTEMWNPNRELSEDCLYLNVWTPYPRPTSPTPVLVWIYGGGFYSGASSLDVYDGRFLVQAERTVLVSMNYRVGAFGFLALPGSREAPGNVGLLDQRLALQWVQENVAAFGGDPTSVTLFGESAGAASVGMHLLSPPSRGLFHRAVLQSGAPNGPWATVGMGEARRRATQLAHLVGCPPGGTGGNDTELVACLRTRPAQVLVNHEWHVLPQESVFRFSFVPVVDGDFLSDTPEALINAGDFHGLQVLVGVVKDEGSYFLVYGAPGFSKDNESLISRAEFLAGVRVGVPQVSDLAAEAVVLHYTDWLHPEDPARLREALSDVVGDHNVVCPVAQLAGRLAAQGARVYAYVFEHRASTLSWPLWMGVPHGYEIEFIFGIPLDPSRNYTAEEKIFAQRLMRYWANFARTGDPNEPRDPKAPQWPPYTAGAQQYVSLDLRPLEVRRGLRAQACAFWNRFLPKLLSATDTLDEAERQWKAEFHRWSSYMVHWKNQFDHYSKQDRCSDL
Aromatase (Homo sapiens), sequence (P11511 whole entry, looked up): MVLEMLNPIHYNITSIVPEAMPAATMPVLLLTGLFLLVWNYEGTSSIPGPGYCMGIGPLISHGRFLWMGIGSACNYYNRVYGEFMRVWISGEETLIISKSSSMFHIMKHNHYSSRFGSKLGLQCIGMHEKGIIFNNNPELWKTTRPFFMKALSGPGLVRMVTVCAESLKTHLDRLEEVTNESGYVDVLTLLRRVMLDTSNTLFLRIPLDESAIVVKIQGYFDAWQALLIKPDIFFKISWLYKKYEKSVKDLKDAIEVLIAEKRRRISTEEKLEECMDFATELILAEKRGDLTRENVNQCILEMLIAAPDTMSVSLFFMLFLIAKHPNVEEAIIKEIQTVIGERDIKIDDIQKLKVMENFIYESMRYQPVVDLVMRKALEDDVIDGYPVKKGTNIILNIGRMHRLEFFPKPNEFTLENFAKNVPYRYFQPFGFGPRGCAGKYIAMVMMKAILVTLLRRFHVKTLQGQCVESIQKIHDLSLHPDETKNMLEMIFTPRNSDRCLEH

With `CN1CCc2cc(O)cc3c2[C@H]1Cc1ccc(O)c(O)c1-3` the Potency [1] was “inactive”, the Potency [2] was “inactive” and the Potency [3] was “inactive”. For the same compound, the Potency [4] was “inactive”.
With `CN1C2CCC1CC(OC(=O)c1cc(Cl)cc(Cl)c1)C2` (centres undefined) the Potency [1] was “inactive” and the Potency [5] was “inactive”.
For `C[C@]12Cc3cn4c(nc3C=C1CCC1C2CC[C@@]2(C)[C@H]1CC[C@@]2(O)C#N)nc1ccccc14` (some centres undefined), the Potency [1] was “inactive”, the Potency [6] was 10.6 µM (active) and the Potency [2] was “inactive”. For the same compound, the Potency [4] was “inactive”.
In the case of `NC(=O)COc1c(F)cc(SCCNS(=O)(=O)c2ccccc2)cc1F`, the Potency [1] is reported as “inactive”, the Potency [2] is reported as “inactive” and the Potency [3] is reported as “inactive”. The Potency [5] was “inactive” and the Potency [4] was “inactive”.
With `NNC(=O)c1ccc(O)cc1` the Potency [1] was “inactive”, the Potency [6] was “inactive” and the Potency [3] was “inactive”. The Potency [5] was “inactive” and the Potency [4] was “inactive”.
For `CC[C@@H](C(N)=O)N1CCCC1=O`, the Potency [1] was “inactive” and the Potency [5] was “inactive”.
In the case of `O=[N+]([O-])c1cc(O)c(O)c([N+](=O)[O-])c1`, the Potency [6] is reported as “inactive”, the Potency [2] is reported as “inactive” and the Potency [3] is reported as “inactive”. The Potency [5] was “inactive” and the Potency [4] was “inactive”.
For `CC1(C(=O)O)C2CCC(O2)C1(C)C(=O)O` (centres undefined), the Potency [2] was “inactive”.
With `CN1[C@@H]2CC[C@@H]1CC(OC(=O)C(CO)c1ccccc1)C2` (some centres undefined) the Potency [7] was “inactive”.
In the case of `CCNC(=O)[C@H]1O[C@@H](n2cnc3c(N)ncnc32)[C@H](O)C1O` (some centres undefined), the Potency [2] is reported as “inactive”, the Potency [3] is reported as “inactive” and the Potency [5] is reported as “inactive”. The Potency [4] was 0.168 µM (active).
For `N#CC1(O)CCCCC1`, the Potency (Aromatase (Homo sapiens)) was “inactive”, the Potency [7] was “inactive” and the Potency [8] was “inactive”. For the same compound, the Potency [9] was “inactive”, the Potency [10] was “inactive” and the Potency [11] was “inactive”.
In the case of `COC[C@H]1OC(=O)c2coc3c2[C@@]1(C)C1=C(C3=O)C2CCC(=O)[C@@]2(C)C[C@H]1OC(C)=O` (some centres undefined), the Potency [2] is reported as “inactive”, the Potency [3] is reported as “inactive” and the Potency [5] is reported as “inactive”. The Potency [4] was “inactive”.
With `C[N+]1(C)[C@@H]2CC(OC(=O)[C@H](CO)c3ccccc3)C[C@H]1[C@@H]1O[C@@H]12` (some centres undefined) the Potency [12] was “inactive”, the Potency [13] was “inactive” and the Potency [8] was “inactive”. The Potency [9] was “inactive”, the Potency [10] was “inactive” and the Potency [11] was “inactive”.
